In PubChem BioAssay (NCI):
This is part of a sample that, as a whole, favours compounds with a hit. Of some 83,000 tested, about 20% had one in any assay.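 For each line, cells grew in 96-well plates with the test compound present at a single concentration for 48 hours.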 A number with no mark means an inactive call. Calls of active or inactive are those of the source. The calls were made as follows: active = growth percent below 10; inactive = the rest.

Columns and labels:
Assay in all cases: NCI-60 one-dose screen, 48 h (100 = growth as untreated, 0 = no growth, -100 = all killed)
Details in all cases: 10 µM unless noted
[1] = system: HCT-15 colon
[2] = system: HT29 colon
[3] = system: SNB-75 CNS
[4] = system: SNB-19 CNS
[5] = system: U251 CNS
[6] = system: PC-3 prostate
[7] = system: SK-MEL-5 melanoma
[8] = system: UACC-62 melanoma
[9] = system: SK-MEL-28 melanoma
[10] = system: SK-MEL-2 melanoma
[11] = system: EKVX NSCLC
[12] = system: SN12C renal
[13] = system: UO-31 renal
[14] = system: TK-10 renal
[15] = system: ACHN renal
[16] = system: CAKI-1 renal
[17] = system: A498 renal
[18] = system: CCRF-CEM leukemia
[19] = system: MOLT-4 leukemia

## CC1=C(C(=O)c2ccccc2)C(c2ccc(-n3cncn3)cc2)n2c(nc3ccccc32)N1 (stereo not given)
[1]
  growth: 83.9%
[2]
  growth: 93.7%
[3]
  growth: 76.4%
[4]
  growth: 74.9%
[5]
  growth: 71.7%
[6]
  growth: 78.7%
[7]
  growth: 89.7%
[8]
  growth: 70.6%
[9]
  growth: 106%
[10]
  growth: 101%
[11]
  growth: 64.4%
[12]
  growth: 79.4%
[13]
  growth: -22.7% (active)
[14]
  growth: 104%
[15]
  growth: 88.8%
[16]
  growth: 62.8%
[17]
  growth: 113%
[18]
  growth: 70.9%
[19]
  growth: 66.9%

## COCOc1cc2c(=O)c(C)c(C(=O)N[C@@H](Cc3ccccc3)C(O)C(=O)NCc3ccccc3)oc2cc1OC (stereo not given in full)
[1]
  growth: 84.3%
[2]
  growth: 43.3%
[3]
  growth: 3.85% (active)
[4]
  growth: 15.7%
[5]
  growth: -36.6% (active)
[6]
  growth: 73.4%
[7]
  growth: 10.6%
[8]
  growth: -14.8% (active)
[9]
  growth: 38.9%
[10]
  growth: -2.79% (active)
[11]
  growth: 78.4%
[12]
  growth: 42.7%
[13]
  growth: 81.5%
[14]
  growth: 88.8%
[15]
  growth: 83.7%
[16]
  growth: 50.5%
[17]
  growth: -6.29% (active)
[18]
  growth: 96.1%
[19]
  growth: 87.8%

## Nc1nc(-c2ccccc2)c(N=Nc2ccc([N+](=O)[O-])cc2Cl)s1
[1]
  growth: 68.1%
[2]
  growth: 96.2%
[3]
  growth: 85.7%
[4]
  growth: 96.3%
[5]
  growth: 82.5%
[6]
  growth: 77.7%
[7]
  growth: 42.5%
[8]
  growth: 57.8%
[9]
  growth: 89.1%
[10]
  growth: 43.4%
[11]
  growth: 89.2%
[12]
  growth: 83.7%
[13]
  growth: 94.9%
[14]
  growth: 172%
[15]
  growth: 79.1%
[16]
  growth: 81.2%
[17]
  growth: 73.6%
[18]
  growth: 78.7%
[19]
  growth: 79%

## O=C(N/N=C/c1ccc(-c2ccc(O)cc2)s1)c1[nH]c2ccc(Br)cc2c1-c1ccccc1
[1]
  growth: 6.81% (active)
[2]
  growth: -71.4% (active)
[3]
  growth: -12.7% (active)
[4]
  growth: 20.2%
[5]
  growth: 25.7%
[6]
  growth: 7.47% (active)
[7]
  growth: 5.31% (active)
[8]
  growth: -13.1% (active)
[9]
  growth: 1.23% (active)
[10]
  growth: -4.17% (active)
[11]
  growth: 12.3%
[12]
  growth: 4.89% (active)
[13]
  growth: 15.2%
[14]
  growth: 22.2%
[15]
  growth: -2.55% (active)
[16]
  growth: 37.2%
[17]
  growth: -8.65% (active)
[18]
  growth: -8.51% (active)
[19]
  growth: -13.3% (active)

## COc1cc(-c2ccc(/C=N/NC(=O)c3[nH]c4ccc(Br)cc4c3-c3ccccc3)o2)cc(OC)c1OC
[1]
  growth: 69.2%
[2]
  growth: 96.4%
[3]
  growth: 74.4%
[4]
  growth: 52.4%
[5]
  growth: 40.6%
[6]
  growth: 68.8%
[7]
  growth: 92.2%
[8]
  growth: 77.2%
[9]
  growth: 86.8%
[10]
  growth: 107%
[11]
  growth: 65.7%
[12]
  growth: 96.3%
[13]
  growth: 102%
[14]
  growth: 112%
[15]
  growth: 76%
[16]
  growth: 74.5%
[17]
  growth: 134%
[18]
  growth: 69.5%
[19]
  growth: 77.3%

## N#Cc1c(-c2cccc(Cl)c2Cl)cc(-c2c[nH]c3ccccc23)[nH]c1=O
[1]
  growth: 49.7%
[2]
  growth: 110%
[3]
  growth: 79.6%
[4]
  growth: 77.2%
[5]
  growth: 68.9%
[6]
  growth: 26.5%
[7]
  growth: 51.6%
[8]
  growth: 47.7%
[9]
  growth: 83.5%
[10]
  growth: 87.7%
[11]
  growth: 53%
[12]
  growth: 53.6%
[13]
  growth: 43.1%
[14]
  growth: 108%
[15]
  growth: 59%
[16]
  growth: 53%
[17]
  growth: 128%
[18]
  growth: 33.1%
[19]
  growth: 41%

## C/C(=N\N=C1/C(=O)Nc2ccccc21)c1ccc2c(c1)Nc1ccccc1S2
[1]
  growth: 48.6%
[2]
  growth: 71.5%
[3]
  growth: 44%
[4]
  growth: 64.5%
[5]
  growth: 60.1%
[6]
  growth: 63.6%
[7]
  growth: 42%
[8]
  growth: 40.5%
[9]
  growth: 75%
[10]
  growth: 80.5%
[11]
  growth: 43.7%
[12]
  growth: 42.1%
[13]
  growth: 34.4%
[14]
  growth: 78.7%
[15]
  growth: 56.1%
[16]
  growth: 49.4%
[17]
  growth: 28.2%
[18]
  growth: 45.8%
[19]
  growth: 11.4%

## CC1=C(C(=O)OC(C)C)C(c2cccc(O)c2)NC(=S)N1 (stereo not given)
[1]
  growth: 106%
[2]
  growth: 102%
[3]
  growth: 105%
[4]
  growth: 96.8%
[5]
  growth: 103%
[6]
  growth: 107%
[7]
  growth: 98.8%
[8]
  growth: 91.3%
[9]
  growth: 103%
[10]
  growth: 111%
[11]
  growth: 99.6%
[12]
  growth: 102%
[13]
  growth: 92%
[14]
  growth: 104%
[15]
  growth: 98.1%
[16]
  growth: 89.9%
[17]
  growth: 125%
[18]
  growth: 98.6%
[19]
  growth: 96.1%

## COc1ccc2nc(Nc3cccc(NC(=O)c4ccc(CN5CCCN(C)CC5)c(C(F)(F)F)c4)c3)ccc2c1
[1]
  growth: -64.7% (active)
[2]
  growth: -69.7% (active)
[3]
  growth: -35.3% (active)
[4]
  growth: -76.4% (active)
[5]
  growth: 1.47% (active)
[6]
  growth: -57% (active)
[7]
  growth: -69.2% (active)
[8]
  growth: -61.1% (active)
[9]
  growth: -74.9% (active)
[10]
  growth: -74.5% (active)
[11]
  growth: -98.5% (active)
[12]
  growth: -65.9% (active)
[13]
  growth: -66.9% (active)
[14]
  growth: -81.1% (active)
[15]
  growth: -91.5% (active)
[16]
  growth: -65.2% (active)
[17]
  growth: -53.3% (active)
[18]
  growth: -43.6% (active)
[19]
  growth: -4.91% (active)

## O=C1NC(=O)/C(=C/c2ccccc2OCc2cc3ccccc3nc2Cl)S1
[1]
  growth: 84%
[2]
  growth: 108%
[3]
  growth: 46.9%
[4]
  growth: 39.2%
[5]
  growth: 58%
[6]
  growth: 112%
[7]
  growth: 67.6%
[8]
  growth: 52%
[9]
  growth: 102%
[10]
  growth: 88.6%
[11]
  growth: 88%
[12]
  growth: 81.4%
[13]
  growth: 71.9%
[14]
  growth: 97.7%
[15]
  growth: 86.2%
[16]
  growth: 82.3%
[17]
  growth: 122%
[18]
  growth: 53.9%
[19]
  growth: 85.3%

## CC(=O)OCC1OC(OC2C(COC(C)=O)OC(n3cc(COc4ccc5ccc(=O)oc5c4)nn3)C(OC(C)=O)C2OC(C)=O)C(OC(C)=O)C(OC(C)=O)C1OC(C)=O (stereo not given)
[1]
  growth: 102%
[2]
  growth: 114%
[3]
  growth: 69.2%
[4]
  growth: 100%
[5]
  growth: 106%
[6]
  growth: 98.8%
[7]
  growth: 99.2%
[8]
  growth: 94.2%
[9]
  growth: 109%
[10]
  growth: 113%
[11]
  growth: 107%
[12]
  growth: 98.3%
[13]
  growth: 74.7%
[14]
  growth: 108%
[15]
  growth: 102%
[16]
  growth: 88.1%
[17]
  growth: 116%
[18]
  growth: 100%
[19]
  growth: 97%

## COc1cc2c(c(OC)c1OC)C(=O)CC(c1cccc(NC(=O)[C@@H](N)CC(C)C)c1)O2 (stereo not given in full)
[1]
  growth: 95.3%
[2]
  growth: 108%
[3]
  growth: 97.8%
[4]
  growth: 91.2%
[5]
  growth: 95.3%
[6]
  growth: 97.2%
[7]
  growth: 96.7%
[8]
  growth: 96.8%
[9]
  growth: 115%
[10]
  growth: 99.3%
[11]
  growth: 99.1%
[12]
  growth: 84.4%
[13]
  growth: 78%
[14]
  growth: 115%
[15]
  growth: 103%
[16]
  growth: 80.6%
[17]
  growth: 89.3%
[18]
  growth: 97.6%
[19]
  growth: 96.1%

## O=c1[nH]n(C(=S)N/N=C/c2ccccc2Cl)c(=O)c2ccccc12
[1]
  growth: -41.3% (active)
[2]
  growth: 0.552% (active)
[3]
  growth: 52.1%
[4]
  growth: 8.55% (active)
[5]
  growth: -46.5% (active)
[6]
  growth: 22.6%
[7]
  growth: 5.82% (active)
[8]
  growth: -65.4% (active)
[9]
  growth: -26.3% (active)
[10]
  growth: -33% (active)
[11]
  growth: -35.4% (active)
[12]
  growth: 7.3% (active)
[13]
  growth: 15.6%
[14]
  growth: 25.8%
[15]
  growth: 5.27% (active)
[16]
  growth: 27.5%
[17]
  growth: 38.7%
[18]
  growth: -11.2% (active)
[19]
  growth: -1.75% (active)

## Cn1cc(-c2nnc(N)nc2-c2c[nH]c3ccc(F)cc23)c2cccnc21
[1]
  growth: 28.5%
[2]
  growth: 16.8%
[3]
  growth: 24.4%
[4]
  growth: 52.2%
[5]
  growth: 37.3%
[6]
  growth: 63.7%
[7]
  growth: 20.9%
[8]
  growth: 36.9%
[9]
  growth: 63.2%
[10]
  growth: 15.7%
[11]
  growth: 62.4%
[12]
  growth: 45.9%
[13]
  growth: 48.4%
[14]
  growth: 82.4%
[15]
  growth: 54.6%
[16]
  growth: 45.7%
[17]
  growth: 86.2%
[18]
  growth: 47.9%
[19]
  growth: 28.9%

## COc1ccc(NC(=O)Cn2c(O)c(N=Nc3ccc(S(N)(=O)=O)cc3)c3ccccc32)cc1
[1]
  growth: 79%
[2]
  growth: -2.87% (active)
[3]
  growth: 59.7%
[4]
  growth: 23%
[5]
  growth: -32.5% (active)
[6]
  growth: 14.4%
[7]
  growth: 62.3%
[8]
  growth: 20.7%
[9]
  growth: 26.7%
[10]
  growth: 50.6%
[11]
  growth: 62%
[12]
  growth: 60%
[13]
  growth: 84.1%
[14]
  growth: 75.9%
[15]
  growth: 35.2%
[16]
  growth: 27.4%
[17]
  growth: 103%
[18]
  growth: 85.3%
[19]
  growth: 73.6%
